Assay: NFkB reporter suppression in cystic fibrosis bronchial cells – cell-based, uHTS hits, panel, cytotoxicity readout, dose response (AID 624344)
Conditions: CF bronchial epithelial cells, PAF-induced NFkB reporter inhibition, with PAF, run 1; at 79 µM (top of the series) unless noted

Row | Compound | inhibition [%]
1 | Cc1ccc2occ(/C=N/NC(=O)c3ccccc3Br)c(=O)c2c1 | 94.7
2 | CCCc1nc(Cl)c(C#N)c2c1CCCC2 | 97.8
3 | Cc1cc(N2C(=O)C(O)=C(C(=O)c3ccc(C)o3)C2c2cccc(Oc3ccccc3)c2)no1 (stereo not given) | 64
4 | C=CCN1c2ccccc2Sc2cnccc21 | 105
5 | COc1ccc2[nH]c(=O)c3c(c2c1)OC(C)(C)C=C3 | 105
6 | O=S(=O)(Nc1ccc(Cl)cc1NS(=O)(=O)c1ccccc1)c1ccccc1 | 114
7 | CC1(C)CC(=O)C(C2C3=C(CC(C)(C)CC3=O)Oc3c(Br)cc(Br)cc32)=C(O)C1 (stereo not given) | 104
8 | CC(=O)Oc1c(Cl)cc(N(C(C)=O)S(=O)(=O)c2ccccc2)c2ccccc12 | 89.7
9 | O=C(Nc1nnc(C(F)(F)F)s1)c1ccc(Br)s1 | 114
10 | COc1ccc(COC(=O)C2=C(C)NC(=O)NC2c2ccc(F)cc2)cc1 (stereo not given) | 90.1
11 | COc1ccc(-c2cc(C(F)(F)F)nc(S(=O)(=O)CCCC(=O)Nc3cccnc3Cl)n2)cc1OC | 99.5
12 | CC(C)(C)C(=O)/C(=C/c1ccncc1)n1cncn1 | 98.3
13 | Cc1nc([N+](=O)[O-])c(Sc2nc3ccccc3n2C)n1Cc1ccccc1 | 101
14 | CN(C)/C=C/C(=O)c1ccc2noc(-c3ccccc3)c2c1 | 118
15 | COc1ccccc1NS(=O)(=O)c1cccc(-n2c(O)c(C=Nc3ccccc3C(=O)O)c3ccccc3c2=O)c1 | 105
16 | C[C@@H]1CN([C@H](C)CO)C(=O)c2cc(NC(=O)Nc3ccc(C(F)(F)F)cc3)ccc2O[C@H]1CN(C)S(=O)(=O)c1cccs1 | 113
17 | Nc1ncnc2c1c(-c1ccc(Oc3ccccc3)cc1)cn2C1CCCC1 | 114
18 | Cc1nc([N+](=O)[O-])c(Sc2nc3ccc([N+](=O)[O-])cc3[nH]2)n1Cc1ccccc1 | 101
19 | Cc1cnc(C=O)c2cccc([N+](=O)[O-])c12 | 110
20 | Cc1c(Cl)cccc1NC(=O)COC(=O)c1c2c(nc3ccccc13)CCN(Cc1ccccc1)C2 | 72.2

Row | Compound | inhibition [%]
21 | NS(=O)(=O)c1ccc(CCNc2nn3c(-c4cccc(OC(F)(F)F)c4)cnc3s2)cc1 | 98.6
22 | CCCCCOC(=O)c1[nH]c2c(c1C)C(=O)CC(c1ccco1)C2 (stereo not given) | 75
23 | O=C(NCc1ccccc1)C1=C[C@H](c2csc3ccccc23)C[C@H](OCc2ccc(CO)cc2)O1 | 72
24 | O=C1N(c2ccccc2C(F)(F)F)O[C@]1(c1ccccc1)C1CCCCC1 | 90.7
25 | COc1cccc(-c2cc(NC=O)c3ncc(-c4ccc(C(C)=O)cc4)n3c2)c1 | 84.6
26 | Brc1cccc(CSc2nnc(-c3ccncc3)o2)c1 | 105
27 | O=c1c(-c2c(O)cc(O)c3c2O[C@H](c2ccc(O)cc2)CC3)c(-c2ccc(O)cc2)oc2cc(O)cc(O)c12 | 105
28 | COc1ccc2ncn(-c3ccccc3)c2c1 | 104
29 | C=C1C(=O)[C@]23C[C@H]1CCC2[C@]1(C)C(=O)CC[C@@](C)(C(=O)O)C1C[C@@H]3O (stereo not given in full) | 98.9
30 | CCOC(=O)c1c(C)c2c(=O)[nH]cnc2n1-c1ccccc1 | 110
31 | Nc1nc(N)nc(-c2cc([N+](=O)[O-])ccc2O)n1 | 76.3
32 | CCOC(=O)/C=c1/s/c(=C\c2c(OC)ccc3ccccc23)c(=O)n1CC(=O)NCC1CCCO1 (stereo not given) | -195
33 | COc1cccc(-c2ccc3ncnc(NCc4cccnc4)c3c2)c1 | 103
34 | CC(=O)Nc1ccc(-c2ccnc3c2CC(C(=O)NCc2ccccc2)O3)cc1 (stereo not given) | -53.5
35 | COc1cccc(-c2ccc3ncnc(NCc4cc(C)cs4)c3c2)c1 | 106
36 | c1cc(-c2nnc3sc(C4CCCCC4)nn23)ccn1 | 102
37 | C[C@@H]1CN([C@H](C)CO)C(=O)c2cc(NC(=O)Nc3ccc(C(F)(F)F)cc3)ccc2O[C@H]1CN(C)S(=O)(=O)c1ccccc1 | 92
38 | Cc1cc2cc(CCNC(=O)C(=O)c3c[nH]c4ccccc34)c(=O)[nH]c2cc1C | 94.2
39 | S=c1[nH]nc(-c2ccncc2)n1/N=C/C(Cl)=C\c1ccccc1 | 101
40 | COc1ccc(NC(=O)c2cc3c(-c4ccc(OC)c(OC)c4)nn(C)c3s2)cc1OC | 107

Assay: as above
Conditions: CF bronchial epithelial cells, PAF-induced NFkB reporter inhibition, with PAF, run 2; at 79 µM (top of the series) unless noted

Row | Compound | inhibition
41 | Cc1ccc2occ(/C=N/NC(=O)c3ccccc3Br)c(=O)c2c1 | 114%
42 | CCCc1nc(Cl)c(C#N)c2c1CCCC2 | 98.1%
43 | Cc1cc(N2C(=O)C(O)=C(C(=O)c3ccc(C)o3)C2c2cccc(Oc3ccccc3)c2)no1 (stereo not given) | 82.8%
44 | C=CCN1c2ccccc2Sc2cnccc21 | 116%
45 | COc1ccc2[nH]c(=O)c3c(c2c1)OC(C)(C)C=C3 | 117%
46 | O=S(=O)(Nc1ccc(Cl)cc1NS(=O)(=O)c1ccccc1)c1ccccc1 | 85.8%
47 | CC1(C)CC(=O)C(C2C3=C(CC(C)(C)CC3=O)Oc3c(Br)cc(Br)cc32)=C(O)C1 (stereo not given) | 111%
48 | CC(=O)Oc1c(Cl)cc(N(C(C)=O)S(=O)(=O)c2ccccc2)c2ccccc12 | 108%
49 | O=C(Nc1nnc(C(F)(F)F)s1)c1ccc(Br)s1 | 74.5%
50 | COc1ccc(COC(=O)C2=C(C)NC(=O)NC2c2ccc(F)cc2)cc1 (stereo not given) | 105%
51 | COc1ccc(-c2cc(C(F)(F)F)nc(S(=O)(=O)CCCC(=O)Nc3cccnc3Cl)n2)cc1OC | 99.1%
52 | CC(C)(C)C(=O)/C(=C/c1ccncc1)n1cncn1 | 102%
53 | Cc1nc([N+](=O)[O-])c(Sc2nc3ccccc3n2C)n1Cc1ccccc1 | 115%
54 | CN(C)/C=C/C(=O)c1ccc2noc(-c3ccccc3)c2c1 | 105%
55 | COc1ccccc1NS(=O)(=O)c1cccc(-n2c(O)c(C=Nc3ccccc3C(=O)O)c3ccccc3c2=O)c1 | 85%
56 | C[C@@H]1CN([C@H](C)CO)C(=O)c2cc(NC(=O)Nc3ccc(C(F)(F)F)cc3)ccc2O[C@H]1CN(C)S(=O)(=O)c1cccs1 | 96.8%
57 | Nc1ncnc2c1c(-c1ccc(Oc3ccccc3)cc1)cn2C1CCCC1 | 94.1%
58 | Cc1nc([N+](=O)[O-])c(Sc2nc3ccc([N+](=O)[O-])cc3[nH]2)n1Cc1ccccc1 | 112%
59 | Cc1cnc(C=O)c2cccc([N+](=O)[O-])c12 | 106%
60 | Cc1c(Cl)cccc1NC(=O)COC(=O)c1c2c(nc3ccccc13)CCN(Cc1ccccc1)C2 | 97.3%

Row | Compound | inhibition
61 | NS(=O)(=O)c1ccc(CCNc2nn3c(-c4cccc(OC(F)(F)F)c4)cnc3s2)cc1 | 102%
62 | CCCCCOC(=O)c1[nH]c2c(c1C)C(=O)CC(c1ccco1)C2 (stereo not given) | 62.8%
63 | O=C(NCc1ccccc1)C1=C[C@H](c2csc3ccccc23)C[C@H](OCc2ccc(CO)cc2)O1 | 52.1%
64 | O=C1N(c2ccccc2C(F)(F)F)O[C@]1(c1ccccc1)C1CCCCC1 | 98.7%
65 | COc1cccc(-c2cc(NC=O)c3ncc(-c4ccc(C(C)=O)cc4)n3c2)c1 | 93.6%
66 | Brc1cccc(CSc2nnc(-c3ccncc3)o2)c1 | 99%
67 | O=c1c(-c2c(O)cc(O)c3c2O[C@H](c2ccc(O)cc2)CC3)c(-c2ccc(O)cc2)oc2cc(O)cc(O)c12 | 102%
68 | COc1ccc2ncn(-c3ccccc3)c2c1 | 101%
69 | C=C1C(=O)[C@]23C[C@H]1CCC2[C@]1(C)C(=O)CC[C@@](C)(C(=O)O)C1C[C@@H]3O (stereo not given in full) | 89.8%
70 | CCOC(=O)c1c(C)c2c(=O)[nH]cnc2n1-c1ccccc1 | 104%
71 | Nc1nc(N)nc(-c2cc([N+](=O)[O-])ccc2O)n1 | 66.7%
72 | CCOC(=O)/C=c1/s/c(=C\c2c(OC)ccc3ccccc23)c(=O)n1CC(=O)NCC1CCCO1 (stereo not given) | 46.6% [at 39.5 µM]
73 | COc1cccc(-c2ccc3ncnc(NCc4cccnc4)c3c2)c1 | 100%
74 | CC(=O)Nc1ccc(-c2ccnc3c2CC(C(=O)NCc2ccccc2)O3)cc1 (stereo not given) | -72.7%
75 | COc1cccc(-c2ccc3ncnc(NCc4cc(C)cs4)c3c2)c1 | 116%
76 | c1cc(-c2nnc3sc(C4CCCCC4)nn23)ccn1 | 109%
77 | C[C@@H]1CN([C@H](C)CO)C(=O)c2cc(NC(=O)Nc3ccc(C(F)(F)F)cc3)ccc2O[C@H]1CN(C)S(=O)(=O)c1ccccc1 | 110%
78 | Cc1cc2cc(CCNC(=O)C(=O)c3c[nH]c4ccccc34)c(=O)[nH]c2cc1C | 95.5%
79 | S=c1[nH]nc(-c2ccncc2)n1/N=C/C(Cl)=C\c1ccccc1 | 109%
80 | COc1ccc(NC(=O)c2cc3c(-c4ccc(OC)c(OC)c4)nn(C)c3s2)cc1OC | 101%
